Source: PubChem (NMMLSC)
Hits are enriched below; roughly 1.1% of the tested compounds scored in any of these assays.
AGP1-GFP MLPCN = alters AGP1-GFP fluorescence in TOR pathway yeast screen; GFP response vs DMSO, % at 10 µM; actives 0.02% (n = 320,000); S. cerevisiae AGP1-GFP multiplex flow cytometry, 3 h; GFP as percent of DMSO wells;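 active = GFP response relative to DMSO above a set limit, near screen average plus 3 SD, cut at about 150% in these data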;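 note: median GFP channel fluorescence of the gated AGP1 strain per well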
VLA-4 inh = inhibition in a human VLA-4 binding assay. VLA-4 expressing cells, ligand binding flow cytometry. inhibition, % (about 7 µM as worked out from the volumes in the protocol). actives 0.2% (n = 330,000). AID 2557; in the data active = inhibition above about 50%
RPL19A TOR yeast = alters RPL19A-GFP fluorescence in TOR pathway yeast screen | percent response vs DMSO, % at 10 µM | S. cerevisiae RPL19A-GFP strain, flow cytometry, 3 h; stronger effect = lower value | actives 0.3% (n = 330,000);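 active = percent response vs DMSO below 50%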;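 note: median channel GFP fluorescence of the barcoded RPL19A-GFP strain; lower means less RPL19A-GFP as with rapamycin TOR inhibition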
LAP4-GFP MLPCN = modulators of TOR pathway LAP4-GFP in S. cerevisiae | AID 2023 | GFP response vs DMSO, % at 10 µM | S. cerevisiae LAP4-GFP multiplex, flow cytometry GFP, 3 h; median GFP as percent of DMSO wells | actives 0.34% (n = 320,000);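 active = GFP response vs DMSO above a set limit, about the screen mean plus 3 SD, cut at about 150% in these data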
CIT2 TOR yeast = modulators of TOR pathway CIT2-GFP in S. cerevisiae. S. cerevisiae CIT2-GFP strain, flow cytometry, 3 h; 100 means same as DMSO wells. GFP response vs DMSO, % at 10 µM. actives 0.065% (n = 320,000). AID 2029;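 active = GFP response relative to DMSO above a set limit, near the screen mean plus 3 SD, cut at about 150% in these data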;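 note: ratio of well median GFP fluorescence to mean of DMSO wells on the plate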
MEP2 TOR yeast = yeast TOR pathway MEP2-GFP modulation; S. cerevisiae MEP2-GFP strain, flow cytometry GFP, 3 h; 100% = DMSO control level; actives 0.51% (n = 330,000); GFP response vs DMSO, % at 10 µM; AID 2016;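 active = GFP response versus DMSO above a set limit, roughly screen mean plus 3 SD, cut at about 180% in these data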;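 note: median GFP fluorescence of the barcode-gated MEP2-GFP cells per well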
VLA-4 allo CP = human VLA-4 allosteric modulation in cherry picked compounds; actives 2% (n = 1,300); shares compounds with VLA-4 inh; U937 cells, HUTS-21 LIBS mAb binding, flow cytometry; LDV ligand present at threefold Kd; inhibition, % at 6.7 µM; in the data active = inhibition above about 40%
Hits are given with their value; – = inactive; ? = inconclusive; · = not tested or not shown; [ ] = another dose, or the depositor's remark.

SMILES	AGP1-GFP MLPCN	VLA-4 inh	RPL19A TOR yeast	LAP4-GFP MLPCN	CIT2 TOR yeast	MEP2 TOR yeast	VLA-4 allo CP
O=C(Nc1ccc(C2=NCCN2)cc1)c1ccc(Cl)c(C(=O)Nc2ccc(C3=NCCN3)cc2)c1	–	–	–	–	–	–	–
O=C(Nc1ccc(F)cc1)c1oc2ccccc2c1NC(=O)C1CCCC1	–	–	–	–	–	–	·
COc1ccccc1-c1sc2cc3c(cc2c1-c1ccc(OCCN2CCCCC2)cc1)OCO3	–	–	–	–	–	–	–
COc1ccc(C2CC3(CC(C)(C)NC(=S)N3)Oc3cc(O)cc(C)c32)cc1 (configuration not stated)	–	–	–	–	–	–	·
Cc1nn(C)c(C)c1CNC(=O)Nc1ccc2c(c1)OCO2	–	125	–	–	–	–	–
COCCNC(=O)c1ccc(NC(C)=O)cc1	–	–	–	–	–	–	·
COc1cc(/C=N/Nc2ncc(C(F)(F)F)cc2Cl)cc(OC)c1OC	–	–	–	–	–	–	–
Cn1c2ccccc2c2ncn(Cc3ccco3)c(=O)c21	–	55	–	–	–	–	–
Cc1cc(=O)oc2cc(OS(C)(=O)=O)ccc12	–	–	–	–	–	–	–
N=c1c(C(=O)NCc2ccc(F)cc2)cc2c(=O)n3ccccc3nc2n1CC1CCCO1 (configuration not stated)	·	89	–	–	?	256[may fluoresce violet]	–
COC(=O)c1sc2nc(N3CCCCC3)c3c(c2c1N)CCCC3	–	90	–	–	–	–	–
O=C(NC1CCCc2ccccc21)c1cccc(Br)c1 (configuration not stated)	–	–	–	–	–	–	–
O=C(O)CCN1C(=O)c2ccccc2Sc2ncccc21	–	–	–	–	–	–	–
COc1ccc(C(=O)/C=C/C(=O)N(CC(=O)NC2CCCCC2)Cc2cccs2)c(O)c1	–	63	–	–	–	–	–
COc1ccc(C2CC3(CC(C)(C)NC(SC)=N3)Oc3cc(O)cc(C)c32)cc1 (configuration not stated)	–	–	–	–	–	–	–
O=C(CCSc1nnc(-c2ccncc2)o1)Nc1ccc(Cl)cc1	–	51	–	–	–	–	–
CC(=O)Nc1ccc(S(=O)(=O)Nc2nccc(C)n2)cc1	–	–	–	–	–	–	–
COc1ccc(OC(C)C(=O)N(C)Cc2nc(-c3cccc(C)c3)no2)cc1 (configuration not stated)	–	–	–	–	–	–	·
CC(=O)Nc1ccc(S(=O)(=O)Nc2nc3ccccc3nc2Cl)cc1	–	–	–	–	–	–	–
COc1cccc(CCN2CCC(CNS(=O)(=O)c3cc(-c4cc(C)no4)ccc3OC)CC2)c1	–	–	–	–	–	–	·
C[C@]12CCC(=O)C=C1CC[C@@H]1[C@@H]2[C@@H](O)C[C@@]2(C)[C@H]1CC[C@]2(O)C(=O)CO	–	–	–	–	–	–	–
CC(C)(C)C(=O)N1CCN(C(=O)c2ccco2)CC1	–	–	–	–	–	–	·
O=C(O)c1cncc(C#CCC2CCCCC2)c1	–	–	–	–	–	–	·
O=C(Nc1ccccc1)O/N=C/c1ccncc1	–	–	–	–	–	–	·
COc1cccc(C(=O)OCC(=O)NCCC2=CCCCC2)c1	–	–	–	–	–	–	–
N=C1/C(=C/c2coc3ccccc3c2=O)C(=O)N=C2SC(c3ccco3)=NN12	–	–	–	–	–	–	·
NC(=O)NS(=O)(=O)Oc1ccccc1	·	50	–	–	–	–	–
